Experimental data from PubChem BioAssay AID1347146 (National Center for Advancing Translational Sciences (NCATS), 2019).
Results filed as inconclusive are left out. A call without a number means that no potency is given here. Calls of active or inactive are those of the source. The call rests on the fitted dose curve; in most records, active means well fitted inhibition curve with a large enough effect; inconclusive means small, poorly fitted or top-dose-only effect; inactive means no such curve, though single readings can be large or run the other way.

Target: Nicotinamide N-methyltransferase (Homo sapiens) (UniProt P40261)
Sequence (P40261 whole entry, looked up): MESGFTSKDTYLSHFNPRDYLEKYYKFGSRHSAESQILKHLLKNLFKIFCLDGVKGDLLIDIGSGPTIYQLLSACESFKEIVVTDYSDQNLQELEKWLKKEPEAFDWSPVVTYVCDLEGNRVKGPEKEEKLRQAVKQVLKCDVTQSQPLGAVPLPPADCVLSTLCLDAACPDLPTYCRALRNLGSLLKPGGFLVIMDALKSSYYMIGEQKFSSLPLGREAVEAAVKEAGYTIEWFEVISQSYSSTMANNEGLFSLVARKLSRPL
Assay: qHTS Assay for Inhibitors of N-terminal methyltransferase 1 (NTMT1): NNMT MTaseGlo counterscreen assay
Settings: NNMT enzyme, MTase-Glo luminescence counterscreen; series mostly up to 57.1 µM
In short: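 Luminescent MTase-Glo read-out of SAH from nicotinamide methylation: 1 µM nicotinamide, 100 µM SAM, 125 nM NNMT, 30 min RT after ~15 min compound preincubation. Values normalized to no-enzyme/DMSO controls, Hill-fitted.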
Potency means the concentration at half of the fitted maximal effect.

| Structure (SMILES) | Potency |
| --- | --- |
| OCC1OC(n2cnc3c(NO)ncnc32)C(O)C1O (stereo not drawn) | inactive |
| Nc1nc(=S)c2ncn([C@H]3O[C@@H](CO)[C@@H](O)[C@@H]3O)c2[nH]1 | inactive |
| COC(=O)[C@H]1[C@H]2C[C@H]3c4[nH]c5ccccc5c4CCN3C[C@H]2CC[C@@H]1O | inactive |
| Nc1ccc(CCNc2ncnc3c2ncn3C2OC(CO)C(O)C2O)cc1 (stereo not drawn) | inactive |
| CN(C)C(=O)/N=N/C(=O)N(C)C | inactive |
| Cc1cccc(C)c1OCC(N)C(C)C (stereo not drawn) | inactive |
| C#CCN(C)CCCOc1ccc(Cl)cc1Cl | inactive |
| CCN1CCC[C@H]1CNC(=O)c1cc(S(N)(=O)=O)ccc1OC | inactive |
| Nc1nc2ccc(Cl)cc2c2nc(-c3ccco3)nn12 | inactive |
| Nc1nc(=S)c2ncn([C@@H]3O[C@H](CO)[C@@H](O)[C@H]3O)c2[nH]1 | inactive |
| Cc1ccccc1CNc1ncnc2c1ncn2[C@@H]1O[C@H](CO)[C@@H](O)[C@H]1O | inactive |
| CCNC(=O)[C@H]1O[C@H](n2cnc3c(N)nc(NCCc4ccc(CCC(=O)O)cc4)nc32)[C@@H](O)[C@@H]1O | inactive |
| OCC1OC(n2cnc3c(=S)nc[nH]c32)C(O)C1O (stereo not drawn) | inactive |
| Cc1cc(C)c(/C=C2\C(=O)Nc3ccccc32)[nH]1 | inactive |
| O=C1Cc2c([nH]c3ccc(Br)cc23)-c2ccccc2N1 | inactive |
| CCN(CC)CCNC(=O)c1c(C)[nH]c(/C=C2\C(=O)Nc3ccc(F)cc32)c1C | inactive |
| CC(C)NC[C@@H](O)c1ccc(O)c(O)c1 | inactive |
| CC(=O)c1ccc2c(c1)N(CCCN(C)C)c1ccccc1S2 | inactive |
| CSc1ccc(C(=O)c2[nH]c(=O)[nH]c2C)cc1 | inactive |

| Structure (SMILES) | Potency |
| --- | --- |
| O=C1NC(=O)C(=Cc2ccc(-c3ccc(F)cc3O)o2)S1 | inactive |
| CN(C)CCCC1(c2ccc(F)cc2)OCc2cc(C#N)ccc21 (stereo not drawn) | inactive |
| O=c1c(O)c(-c2ccc(O)c(O)c2)oc2cc(O)cc(O)c12 | inactive |
| CCC(=O)c1ccc2c(c1)N(CCCN(C)C)c1ccccc1S2 | inactive |
| O=C(/C=C/c1ccc(O)cc1)c1ccc(O)cc1O | inactive |
| Oc1ccc(O)cc1 | 39.8 µM (active) |
| Brc1c(NC2=NCCN2)ccc2nccnc12 | inactive |
| COC(=O)[C@@H]1[C@H]2C[C@H]3c4[nH]c5ccccc5c4CCN3C[C@@H]2CC[C@@H]1O | inactive |
| CC1=C(\C=C/C(C)=C/C=C\C(C)=C\C(=O)O)C(C)(C)CCC1 | inactive |
| O=C(N[C@@H](Cc1ccccc1)C(=O)CCl)OCc1ccccc1 | inactive |
| Clc1ccc(N2CCN(Cc3c[nH]c4ncccc34)CC2)cc1 | inactive |
| CC(C)NCC(O)c1ccc(O)c(O)c1 (stereo not drawn) | inactive |
| COc1cc2c(NC3CCN(C)CC3)nc(N3CCCCC3)nc2cc1OCCCN(C)C | inactive |
| OC[C@H]1O[C@H](n2cnc3c(N[C@H]4CCC[C@@H]4O)ncnc32)[C@H](O)[C@@H]1O | inactive |
| CCN1C(=O)C=CC1=O | inactive |
| C=Cc1c(C)c2cc3[nH]c(cc4nc(cc5nc(cc1[nH]2)C(C)=C5CCC(=O)O)C(CCC(=O)O)=C4C)c(C)c3C=C | inactive |
| C[C@]12C[C@H](O)[C@H]3[C@@H](CCC4=CC(=O)CC[C@@]43C)[C@@H]1CC[C@@H]2C(=O)CO | inactive |
| CSc1nc(N)c2ncn([C@@H]3O[C@H](COP(=O)(O)OP(=O)(O)OP(=O)(O)O)[C@@H](O)[C@H]3O)c2n1 | inactive |
| Cc1ccc(S(=O)(=O)/C=C/C#N)cc1 | 15.8 µM (active) |
